Z-score and composite z-score data for eight molecules are collected here from PubChem BioAssay.

Activity calls are given as the source filed them. Unless noted, no rule for the calls is given here.

Assay [1] can be described thus: compound effects on lung adenocarcinoma cell viability – A549, calcein-AM fluorescence, 48 h, basal, profiling panel (AID 1162). Also: test concentration not given here. Conditions: higher = more signal.
Assay [2] in a line: compound effects on differentiated 3T3-L1 adipocyte viability – cell-based, 3T3-L1 adipocytes, calcein-AM fluorescence, 48 h, basal, profiling panel (AID 1163). Also: test concentration not given here. The settings on record: 3T3-L1 adipocytes viability, higher = more signal.
Assay [3] in a line: compound effects on hepatocellular carcinoma cell viability – HepG2, calcein-AM fluorescence, 48 h, basal, profiling panel (AID 1164). Also: test concentration not given here. The settings on record: higher = more signal.
Assay [4] can be described thus: compound effects on multiple myeloma cell viability – MM1S, calcein-AM fluorescence, 48 h, basal, profiling panel (AID 1165).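 Also: viability of MM1S multiple myeloma cells under basal unstimulated conditions; test concentration not given here.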 The settings on record: higher = more signal.
A short description of assay [5]: calcein-AM signal in unstimulated myeloma cells – cell-based, calcein-AM fluorescence, 48 h, PK04 Diversity Set, profiling panel (AID 1166).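 Also: cells grown under basal conditions without added stimulus; test concentration not given here.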 The settings on record: RPMI8226 myeloma viability, higher = more signal.
Assay [6] is described as follows: JC-1 mitochondrial signal, unstimulated HepG2 cells – cell-based, JC-1 fluorescence, 24 h, 100 nL compound, profiling panel (AID 1167). Also: test concentration not given here. Conditions: HepG2 mitochondrial potential, higher = more signal.
Assay [7] in a line: JC-1 mitochondrial signal, unstimulated adipocytes – cell-based, JC-1 fluorescence, 3T3-L1 adipocytes, 24 h, 100 nL compound, profiling panel (AID 1168). Also: test concentration not given here. Conditions: JC-1 mitochondrial fluorescence, higher = more signal, called active from +8 up or from −8 down.
Assay [8] is described as follows: JC-1 mitochondrial signal, unstimulated myeloma cells – cell-based, JC-1 fluorescence, RPMI8226, 24 h, 100 nL compound, profiling panel (AID 1169). Also: test concentration not given here. Conditions: JC-1 mitochondrial potential fluorescence, higher = more signal.
Assay [9] is described as follows: JC-1 mitochondrial signal, unstimulated MM1S myeloma – cell-based, JC-1 fluorescence, 24 h, 100 nL compound, profiling panel (AID 1170). Also: test concentration not given here. Conditions: MM1S mitochondrial potential, higher = more signal.
A short description of assay [10]: resazurin metabolic signal in A549 cells – cell-based, resazurin fluorescence, 24 h, PK04 Diversity Set, profiling panel (AID 1171). Also: test concentration not given here. The settings on record: A549 viability, higher = more signal, called active from +8 up or from −8 down.
The nature of assay [11]: resazurin metabolic signal in HepG2 cells – cell-based, resazurin fluorescence, 24 h, PK04 Diversity Set, profiling panel (AID 1172). Also: test concentration not given here. The settings on record: HepG2 viability, higher = more signal. In general terms: Alamar Blue is a resazurin reagent that responds to reducing activity.
The nature of assay [12]: budding yeast growth changes without added modifier – OD600, strain BY4716, 24 h, basal condition, primary screen (AID 1173). The settings on record: S. cerevisiae BY4716 growth, OD600, 24 h; higher = more signal, called active from +8 up or from −8 down.
Assay [13] can be described thus: viability profiling in MM1S myeloma cells – cell-based, resazurin fluorescence, basal, 24 h, PK04 Diversity Set, profiling panel (AID 1174). Also: test concentration not given here. The settings on record: higher = more signal, called active from +8 up or from −8 down.
Assay [14] deals with Dihydroorotate dehydrogenase (quinone), mitochondrial (Plasmodium falciparum (isolate 3D7)) (UniProt Q08210). The assay is described as follows: inhibition of P. falciparum DHODH – biochemical, C-terminal His tag, absorbance 600 nm, primary screen (AID 1175).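 Also: recombinant parasite enzyme with a five histidine tag at its C terminus; test concentration not given here.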 Conditions: PfDHODH enzyme, DCIP absorbance 600 nm; higher = more signal, called active from +8 up or from −8 down.
Assay [15] in a line: inhibition of PAO1 biofilm formation – strain PAO1, LB-PBS medium, absorbance 600 nm, primary screen (AID 1176). Also: test concentration not given here. Conditions: P. aeruginosa PAO1 growth/biofilm, A600, 12 h; higher = more signal.
Assay [16] is described as follows: growth modulation of vineyard yeast isolate – strain RM11-1a, OD600, basal, 24 h, primary screen (AID 1177).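 Also: cultures grown under basal conditions with no added stressor; test concentration not given here.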 Conditions: S. cerevisiae RM11-1a growth, OD600, 24 h; higher = more signal, called active from +8 up or from −8 down.
Assay [17] in a line: growth of efflux-deficient E. coli DRC39 – strain DRC39, OD650, 24 h, E. coli filamentation inducers, primary screen (AID 1178).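 Also: growth measured as culture turbidity by optical density at 650 nm; test concentration not given here.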 The settings on record: E. coli DRC39 acrAB, higher = more signal, called active from +8 up or from −8 down.
Assay [18] can be described thus: growth of efflux-deficient E. coli DRC39 – strain DRC39, OD650, 48 h, E. coli filamentation inducers, primary screen (AID 1179).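 Also: screen aims at cell division blockers that make cells filament.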 Conditions: E. coli DRC39 delta-acrAB growth, higher = more signal, called active from +8 up or from −8 down.
Assay [19] can be described thus: viability profiling in RPMI8226 myeloma cells – cell-based, resazurin fluorescence, basal, 24 h, PK04 Diversity Set, profiling panel (AID 1180).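 Also: RPMI8826 multiple myeloma cell line at 5000 cells per well; test concentration not given here.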 Conditions: higher = more signal.
Assay [20] has as its target E3 ubiquitin-protein ligase XIAP (Homo sapiens) (UniProt P98170). The experiment in a line: small molecules binding XIAP protein – biophysical, small-molecule microarray, fluorescence 635 nm, primary screen (AID 1181).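 Also: score merges 667 nm emission and signal to noise over triplicate slides.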 Conditions: higher = more signal.

Dihydroorotate dehydrogenase (quinone), mitochondrial (Plasmodium falciparum (isolate 3D7)), sequence (Q08210 whole entry, looked up): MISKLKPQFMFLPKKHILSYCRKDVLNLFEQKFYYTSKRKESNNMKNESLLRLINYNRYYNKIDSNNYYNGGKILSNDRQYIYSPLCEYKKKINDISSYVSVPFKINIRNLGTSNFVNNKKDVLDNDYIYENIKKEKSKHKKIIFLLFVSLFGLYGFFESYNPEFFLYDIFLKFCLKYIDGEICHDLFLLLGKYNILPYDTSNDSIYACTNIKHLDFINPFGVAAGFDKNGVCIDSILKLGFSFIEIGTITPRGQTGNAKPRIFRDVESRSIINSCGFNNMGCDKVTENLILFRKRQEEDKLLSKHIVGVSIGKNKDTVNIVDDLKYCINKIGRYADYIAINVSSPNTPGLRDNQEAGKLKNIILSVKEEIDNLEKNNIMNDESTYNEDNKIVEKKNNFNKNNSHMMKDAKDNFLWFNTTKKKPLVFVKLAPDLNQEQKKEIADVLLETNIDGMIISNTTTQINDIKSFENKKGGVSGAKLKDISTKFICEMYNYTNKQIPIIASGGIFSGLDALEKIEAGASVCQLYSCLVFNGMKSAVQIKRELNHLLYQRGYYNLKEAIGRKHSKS
E3 ubiquitin-protein ligase XIAP (Homo sapiens), sequence (P98170 whole entry, looked up): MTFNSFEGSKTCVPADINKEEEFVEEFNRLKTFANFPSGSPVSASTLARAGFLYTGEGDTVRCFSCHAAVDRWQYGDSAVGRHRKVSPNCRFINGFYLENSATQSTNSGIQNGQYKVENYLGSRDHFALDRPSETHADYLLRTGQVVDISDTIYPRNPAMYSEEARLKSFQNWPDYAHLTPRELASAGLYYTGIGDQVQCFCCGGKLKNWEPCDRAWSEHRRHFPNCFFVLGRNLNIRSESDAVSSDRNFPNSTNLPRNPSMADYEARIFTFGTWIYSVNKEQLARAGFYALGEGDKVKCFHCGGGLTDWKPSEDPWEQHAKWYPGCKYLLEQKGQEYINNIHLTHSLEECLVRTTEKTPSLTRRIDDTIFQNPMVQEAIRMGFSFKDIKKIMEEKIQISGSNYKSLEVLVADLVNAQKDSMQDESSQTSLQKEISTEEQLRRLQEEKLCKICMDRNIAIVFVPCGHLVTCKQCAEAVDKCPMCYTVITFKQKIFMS

Turning to `Cc1ccc(S[C@]2(C(=O)NC3CC3)CC(=O)N(C3CCCCC3)[C@@H]2c2ccc(CO)cc2I)cc1`, the z-score in [1] was 1.07; in [2] it was -0.07; in assay [3], 1.12; in [4], -2.5; in assay [5] it was -1.7; in assay [6] it was 1.62. Moreover, the z-score is 0.124 (inactive) in [7]; -0.558 in assay [8]; -1.2 in assay [9]; -0.0731 (inactive) in assay [10]; 0.57 in assay [11]; -0.134 (inactive) in assay [12]. Besides, the z-score in assay [13] is -0.232 (inactive); in [15], 0.475 (inactive); in assay [16], 0.537 (inactive); in assay [17], 0.738 (inactive); in [18], 0.377 (inactive); in assay [19], -1.54. Moreover, the values for the composite z-score in assay [14] and in assay [20] were 1.44 (inactive) and -0.13, respectively.

In the case of `CCOc1cc(C(O)C2C=CC3C(=O)N(c4ccccc4)C(=O)C3N2Nc2ccc([N+](=O)[O-])cc2)ccc1O` (stereo not given), the z-score in [1] is -0.499; in assay [2] it was -0.742; in assay [3], -0.527; in assay [4] it was 0.162; in assay [5], -0.223; in assay [6] it was -2.36. The z-score is -2.03 (inactive) in assay [7]; -0.459 in [8]; -0.908 in assay [9]; -0.373 (inactive) in [10]; -0.506 in [11]; -0.571 (inactive) in [12]. For the same molecule, the z-score was -0.669 (inactive) in assay [13]; 0.878 (inactive) in [15]; -0.864 (inactive) in assay [16]; -0.763 (inactive) in assay [17]; -0.709 (inactive) in assay [18]; -0.901 in [19]. The results for the composite z-score in assay [14] and in assay [20] were 0.377 (inactive) and -0.127, respectively.

With `CCC[C@@H]1C=C(C(=O)O)[C@H](c2ccc(C)cc2)N1S(=O)(=O)c1ccc(C)cc1`, the z-score in assay [1] is -0.85; in assay [2], 0.216; in assay [3], -0.522; in assay [4], -0.0213; in assay [5], 0.101; in assay [6], -0.584. For the same molecule, the z-score was -0.119 (inactive) in assay [7]; -0.131 in [8]; -0.166 in [9]; -0.112 (inactive) in assay [10]; -0.795 in [11]; 0.0188 (inactive) in [12]. For the same molecule, the z-score in assay [13] is -0.522 (inactive); in [15], 0.89 (inactive); in assay [16], -0.213 (inactive); in assay [17], -0.591 (inactive); in [18], 0.0595 (inactive); in assay [19], -2.01. In addition, the composite z-score was -0.0451 (inactive) in [14] and 0.22 in assay [20].

For `O=C/C=C/c1ccc(Cl)cc1`, the z-score is 1.04 in assay [1]; -0.0776 in assay [2]; 0.265 in [3]; -3.17 in assay [4]; 0.45 in [5]; 1.32 in [6]. For the same molecule, the z-score in assay [7] was -0.34 (inactive); in [8], -0.762; in assay [9], -1.25; in assay [10] it was -0.835 (inactive); in [11] it was -0.831; in assay [12], -18 (active). In addition, the z-score in [13] is -0.832 (inactive); in assay [15] it was 0.475 (inactive); in assay [16] it was -4.94 (inactive); in assay [17], 0.3 (inactive); in [18] it was 0.782 (inactive); in assay [19], -0.81. Also, the values for the composite z-score in assay [14] and in assay [20] were -1.96 (inactive) and -0.134, respectively.

As for `CC(C)N1C(=O)C[C@@](C(=O)NCc2ccccc2)(c2ccc([N+](=O)[O-])cc2)[C@H]1c1ccc(CO)cc1`, the z-score in assay [1] was -0.508; in [2] it was -0.749; in [3] it was -0.113; in assay [4], -0.0234; in [5], -0.0746; in assay [6], 0.924. Moreover, the z-score in assay [7] is 1.08 (inactive); in [8], -0.744; in assay [9], 0.301; in assay [10] it was 0.0885 (inactive); in assay [11], 0.222; in assay [12], -0.228 (inactive). In addition, the z-score in assay [13] is 0.0372 (inactive); in assay [15], -0.0528 (inactive); in assay [16] it was 0.131 (inactive); in assay [17] it was 0.531 (inactive); in assay [18], 1.23 (inactive); in [19], 1.26. Also, the composite z-score in assay [14] was 0.41 (inactive); in [20], -0.0543.

With `COC(=O)[C@@]1(Cc2ccccc2)[C@H]2c3cc(C(=O)N(C)C)n(Cc4c(-c5ccccc5)noc4C)c3C[C@H]2CN1C(=O)c1ccccc1`, the z-score in assay [1] is -0.914; in assay [2], -1; in assay [3] it was -1.41; in assay [4], -1.05; in assay [5], -1.09; in assay [6], 2.14. Moreover, the z-score in assay [7] is -1.05 (inactive); in [8], 0.168; in [9], -0.822; in [10], -0.702 (inactive); in assay [11] it was -1.19; in [12], 1.56 (inactive). The z-score in [13] is -2.41 (inactive); in assay [15], 1.98 (inactive); in assay [16], 0.337 (inactive); in assay [17] it was -0.539 (inactive); in assay [18], -0.971 (inactive); in assay [19], -2.93. Further, the values for the composite z-score in assay [14] and in assay [20] were -0.403 (inactive) and 0.424, respectively.

As for `COc1ccc([Si](C)(C)[C@H]2[C@H](CCn3cc(CCO)nn3)O[C@@]3(C(=O)N(Cc4ccc(N5CCOC5=O)cc4)c4ccccc43)[C@@H]2C)cc1`, the z-score is 0.252 in [1]; 0.469 in [2]; 0.161 in [3]; -3.07 in assay [4]; -2.73 in assay [5]; 0.484 in assay [6]. In addition, the z-score in assay [7] is 0.854 (inactive); in assay [8], -0.911; in [9], -1.33; in assay [10], -1.75 (inactive); in assay [11] it was -0.909; in assay [12], 0.93 (inactive). Moreover, the z-score was -2.57 (inactive) in [13]; 0.802 (inactive) in assay [15]; 1.22 (inactive) in assay [16]; 0.864 (inactive) in assay [17]; 0.562 (inactive) in [18]; -2.01 in [19]. Further, the composite z-score is 0.604 (inactive) in assay [14] and 0.339 in [20].

For the molecule `CN1C(=O)C2C(C1=O)C1C=C(CCCO)C2C(c2cccs2)N1C` (stereo not given), the z-score in assay [1] was 0.0141; in assay [2], -0.388; in assay [3], 0.174; in assay [4], 1.59; in [5] it was 0.664; in assay [6], 0.699. For the same molecule, the z-score is 0.617 (inactive) in assay [7]; 0.257 in [8]; -0.852 in assay [9]; -0.396 (inactive) in assay [10]; -0.341 in assay [11]; -0.37 (inactive) in assay [12]. Besides, the z-score in assay [13] is -0.739 (inactive); in [15], -0.146 (inactive); in assay [16], 0.185 (inactive); in [17], 0.469 (inactive); in [18] it was 0.742 (inactive); in assay [19], -0.626. Moreover, the composite z-score is -1.36 (inactive) in assay [14] and -0.412 in [20].
